About 83,000 compounds went through this panel and 20% of them were active in at least one assay; those are over-represented in the sample as a whole.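 In brief: 96-well plates, 48 h treatment, single concentration, percent growth endpoint.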 Calls of active or inactive are those of the source. How the source made its calls: active means growth percent below 10; inactive means the rest.
The molecules below were run on SN12C renal (assay: NCI-60 one-dose screen, 48 h (100 = growth as untreated, 0 = no growth, -100 = all killed)). Settings: 10 µM unless noted.

| SMILES | growth |
| --- | --- |
| COC(=O)c1nc(-c2ccccc2)oc1S(=O)(=O)n1nc(-c2ccccc2)cc1N | 73.3% (inactive) |
| COc1ccc(C(=O)c2cc(OC)c(C)c(OC)c2)cc1OC(=O)CCl | 41.5% (inactive) |
| CC(=O)c1cnc(-c2ccccc2)nc1CBr | 51.2% (inactive) |
| O=C1CC23OC4ON=C(Br)C4C2C(O)c2ccccc2N13 (stereo not drawn) | 101% (inactive) |
| COc1ccc(C(=S)c2cc(OC)c(OC)c(OC)c2)cc1OC(=O)CCl | 34.6% (inactive) |
| COc1ccc2oc(=O)cc(-c3c(C#N)c(N)n4nc(N)c(C#N)c4c3C#N)c2c1 | 103% (inactive) |
| O=C(Nc1cc(Br)ccn1)c1cc2cc(Nc3nc(-c4ccccc4)nc4ccccc34)ccc2oc1=O | 110% (inactive) |
| CC1CCCN(CCCCCOc2ccc3oc4ccc(Cl)cc4c(=O)c3c2)C1 (stereo not drawn) | 74.6% (inactive) |
| COc1cc(C2=NNC(c3ccc(N(C)C)cc3)C2)cc(OC)c1OC (stereo not drawn) | 49.3% (inactive) |
| Cn1c2ccccc2c2c(OC(=O)c3ccccc3)c3c(nc21)-c1ccccc1C3 | 98.1% (inactive) |
| COc1cc(C(C)c2ccc3c(ccn3C)c2)cc(OC)c1OC (stereo not drawn) | 32.6% (inactive) |
| CC(=O)OCC1SC(OC(C)=O)C(NC(=O)/C=C/CCl)C(OC(C)=O)C1OC(C)=O (stereo not drawn) | 89.4% (inactive) |
| C[C@H]1[C@H](C)CC[C@]2(C(=O)OCCCC[P+](c3ccccc3)(c3ccccc3)c3ccccc3)CC[C@]3(C)C(=CC[C@@H]4[C@@]5(C)CC[C@H](OC(=O)C(Cl)Cl)C(C)(C)[C@@H]5CC[C@]43C)[C@H]12 | -81% (active) |
| O=C1C(=O)c2c(nc3ccc(C(F)(F)F)cn23)-c2ccccc21 | -84.4% (active) |
| COc1ccc2[nH]c(-c3ccccc3)c(C=C(C#N)C#N)c2c1 | 59% (inactive) |
| NC(=N\N=C\c1ccccc1O)/C(N)=N/N=C/c1ccccc1O | 90.8% (inactive) |
| Cc1ccc(-c2nc(C#N)c(S(=O)(=O)N(C)CCO)o2)cc1 | 51% (inactive) |

| SMILES | growth |
| --- | --- |
| CC[C@H](Nc1ncnc2nc[nH]c12)c1nc2cccc(CC(=O)c3ccc(C(=O)NO)cc3)c2c(=O)n1-c1ccccc1 | 84% (inactive) |
| NC(=O)c1ccc2nc3c(n2c1)C(=O)C(=O)c1ccccc1-3 | -83.3% (active) |
| COc1cccc(C(=O)OCCn2nc3c4c(cccc42)C(=O)c2ccccc2-3)c1O | 41.5% (inactive) |
| COc1ccc(C(C)c2cc(OC)c(OC)c(OC)c2)cc1 (stereo not drawn) | 39.1% (inactive) |
| C#C[C@@]1(O)[C@@H](CO)O[C@@H](n2ccc3c(N)ncnc32)[C@@H]1O | -12.3% (active) |
| COc1cc(NC(=O)COc2cc(C)nc3ccc(OC)cc23)cc(OC)c1 | 88.9% (inactive) |
| CN1CCN(C(=O)[C@@]2(C)CC[C@]3(C)CC[C@]4(C)C(=CC[C@@H]5[C@@]6(C)CC[C@H](OC(=O)c7cccnc7)C(C)(C)[C@@H]6CC[C@]54C)[C@@H]3C2)CC1 | 80.4% (inactive) |
| NS(=O)(=O)c1ccc(N2Cc3cc(Cl)ccc3OC3=C2C(=O)N(CC2CCCCC2)C3=O)cc1 | -65.3% (active) |
| CCCCc1nc(Cl)c(C2CC(c3ccc(Cl)cc3)=NN2c2cc(Cl)cc(Cl)c2)[nH]1 (stereo not drawn) | 45.4% (inactive) |
| C[C@H]1[C@H](C)CC[C@]2(C(=O)OCCOCCOCC[P+](c3ccccc3)(c3ccccc3)c3ccccc3)CC[C@]3(C)C(=CC[C@@H]4[C@@]5(C)CC[C@H](OC(=O)C(Cl)Cl)C(C)(C)[C@@H]5CC[C@]43C)[C@H]12 | -6.85% (active) |
| C=C(C)[C@@H]1CC[C@]2(C(=O)N3CCN(C)CC3)CC[C@]3(C)[C@H](CC[C@@H]4[C@@]5(C)C/C(=C/c6ccco6)C(=O)C(C)(C)[C@@H]5CC[C@]43C)[C@@H]12 | 64.9% (inactive) |
| Clc1ccc2c(NCCCNC3CCCCC3)ccnc2c1 | 97% (inactive) |
| CCSc1nc(Cl)c(C#N)c(-c2ccc(F)cc2)n1 | 95.4% (inactive) |
| COc1cc2c(cc1OCCCOc1cc3c(cc1OC)C(=O)N1CC(F)(F)C[C@H]1C=N3)N=C[C@@H]1CC(F)(F)CN1C2=O | 35.8% (inactive) |
| CN1CCN(CC#CCOC(=O)CNC(=O)[C@]23CCC(C)(C)C[C@H]2C2=CC[C@@H]4[C@@]5(C)CC[C@H](O)C(C)(C)[C@@H]5CC[C@@]4(C)[C@]2(C)CC3)CC1 | 82.2% (inactive) |
| COc1cc(C(=O)N2CCN(c3ccccc3OC)CC2)c(NC(=O)c2cnccn2)cc1OCc1ccccc1 | 88.6% (inactive) |
